In the library only some 2.4% were active in any assay of this set; here they are far more common.
Wnt act: activators of Wnt/beta-catenin signaling. activation, % at 9.35 µM. Wnt/beta-catenin reporter cell assay, activator, plate reader. hit rate 1.2% among 300,000; in the data active = activation above about 30%, passing the limit was not always enough
DYRK1A inh: inhibitors of rat Dyrk1A kinase; Q63470; ADP-Glo luminescence, NFATc1 peptide; inhibition, % at 12.5 µM; hit rate 0.43% among 310,000
NSD2 inh: blocks human histone methyltransferase NSD2 | O96028 | NSD2 peptide methylation, AlphaScreen, 120 min | inhibition, % at 12.5 µM | hit rate 0.54% among 310,000 | AID 743445
Target sequence (O96028 whole entry, looked up): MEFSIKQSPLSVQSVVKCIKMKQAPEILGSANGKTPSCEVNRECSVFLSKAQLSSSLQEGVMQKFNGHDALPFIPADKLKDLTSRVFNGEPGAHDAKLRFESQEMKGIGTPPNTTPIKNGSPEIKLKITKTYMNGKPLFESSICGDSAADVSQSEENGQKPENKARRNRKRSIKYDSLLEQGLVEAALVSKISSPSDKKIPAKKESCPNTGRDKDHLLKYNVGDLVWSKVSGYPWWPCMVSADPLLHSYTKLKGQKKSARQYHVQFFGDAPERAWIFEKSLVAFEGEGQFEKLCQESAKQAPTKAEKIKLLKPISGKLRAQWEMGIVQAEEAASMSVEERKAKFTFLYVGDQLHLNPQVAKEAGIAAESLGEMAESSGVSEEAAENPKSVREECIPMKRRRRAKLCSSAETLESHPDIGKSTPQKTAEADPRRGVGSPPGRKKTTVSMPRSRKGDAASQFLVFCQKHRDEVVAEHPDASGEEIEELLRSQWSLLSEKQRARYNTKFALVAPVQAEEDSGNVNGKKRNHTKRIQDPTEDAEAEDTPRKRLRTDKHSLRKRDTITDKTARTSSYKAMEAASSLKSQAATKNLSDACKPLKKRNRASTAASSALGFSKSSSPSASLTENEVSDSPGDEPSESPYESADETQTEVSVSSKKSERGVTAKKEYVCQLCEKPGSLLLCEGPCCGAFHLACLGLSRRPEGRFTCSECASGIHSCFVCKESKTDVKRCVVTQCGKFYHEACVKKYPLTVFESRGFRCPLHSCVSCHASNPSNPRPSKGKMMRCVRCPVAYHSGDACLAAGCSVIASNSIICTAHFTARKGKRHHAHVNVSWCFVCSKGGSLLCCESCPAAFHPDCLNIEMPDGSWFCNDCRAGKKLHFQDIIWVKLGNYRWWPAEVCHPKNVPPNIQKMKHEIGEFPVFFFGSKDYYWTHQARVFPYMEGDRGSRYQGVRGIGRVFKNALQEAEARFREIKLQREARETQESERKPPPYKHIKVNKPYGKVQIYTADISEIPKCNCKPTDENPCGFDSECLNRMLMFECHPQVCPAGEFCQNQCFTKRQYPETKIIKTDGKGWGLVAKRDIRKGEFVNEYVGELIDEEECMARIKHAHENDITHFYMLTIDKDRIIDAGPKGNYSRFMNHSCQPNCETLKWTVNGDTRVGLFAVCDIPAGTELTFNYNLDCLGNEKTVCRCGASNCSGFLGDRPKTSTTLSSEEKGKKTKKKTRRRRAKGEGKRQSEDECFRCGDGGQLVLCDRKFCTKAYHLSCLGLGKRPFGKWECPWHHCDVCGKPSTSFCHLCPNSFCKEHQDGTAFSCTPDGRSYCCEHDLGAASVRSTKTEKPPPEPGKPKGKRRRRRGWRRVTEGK
miR122 inh: blocks miR-122 activity in Huh7 sensor cells. hit rate 0.3% among 340,000. activation (reporter increase), % at 12.5 µM. Huh7 miR-122 Renilla luciferase sensor, 48 h; neutral wells = 0, positive control = 100. AID 602342;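 active = mean replicate activation score at least 90 and every replicate individually at or above 90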;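 also: higher luciferase means less miR-122 activity so hits act as miR-122 inhibitors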
MITF TRPM1 HTS: MITF TRPM1 promoter activation in melanoma cells | activation, % at 12.5 µM | hit rate 0.75% among 300,000 | SK-MEL-5 TRPM1-promoter luciferase, 24 h; % of positive control, neutral wells = 0;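 active = mean activation of at least 80% with every replicate also reaching 80%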
INS-1E GSIS act: GLuc luminescence reporter in INS-1E cells, primary screen for activators of glucose-dependent secretion of insulin; INS-1E GLuc reporter insulin secretion, 2-3 h; activation, % at 16.6 µM; hit rate 0.61% among 370,000;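 active = lowest replicate activation of at least 40%, so every replicate reaches that level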
Large screens that a line does not name were inactive; ! = not confirmed by another sample; [ ] = dose if it differs, or a comment. Rule as the data show it, unless noted: active = inhibition above about 50%; inactive = the rest.

Cc1ccc(S(=O)(=O)Nc2ccc3c(c2)C(=O)N([C@@H](C)CO)C[C@@H](C)[C@@H](CN(C)C)OCCCC[C@@H](C)O3)cc1	none (no result: Wnt act, DYRK1A inh, NSD2 inh, MITF TRPM1 HTS)
Cc1ccccc1NC(=O)Nc1ccc2c(c1)C(=O)N(C)[C@H]1CC[C@@H](CC(=O)NCC3CC3)O[C@H]1CO2	miR122 inh 218[16.7 µM] (no result: Wnt act, DYRK1A inh, NSD2 inh, MITF TRPM1 HTS)
COc1ccc(C(=O)COC(=O)C2CC3CCCC(C2)C3=O)cc1Br (stereo not drawn)	INS-1E GSIS act 58 (no result: miR122 inh)
Cc1cccc(C)c1N=Nc1c(C)cc(O)cc1C	NSD2 inh 58, INS-1E GSIS act 571 (no result: MITF TRPM1 HTS)
Cc1ccc(S(=O)(=O)c2cccc(S(=O)(=O)N3CCCC3)c2)cc1S(=O)(=O)N1CCCC1	miR122 inh 110.4, MITF TRPM1 HTS inconclusive (no result: INS-1E GSIS act)
CO[C@@H]1CN(C)C(=O)c2cc(NC(=O)C3CCC3)ccc2OC[C@@H](C)N(Cc2ccc(F)cc2)C[C@@H]1C	none (no result: Wnt act, DYRK1A inh, NSD2 inh, MITF TRPM1 HTS)
Cc1ccc(-n2c(C)cc(C(=O)CSc3nncs3)c2C)cc1	none (no result: Wnt act, miR122 inh, INS-1E GSIS act)
Cc1ccc(NC(=O)COc2ccc3c(c2)OCO3)c(Cl)c1	Wnt act 41, MITF TRPM1 HTS 98 (no result: DYRK1A inh)
CCOc1ccc(/C=N/NC(=O)c2cc(-c3ccco3)nc3ccccc23)cc1	INS-1E GSIS act 69 (no result: miR122 inh)
COCC(=O)N1[C@@H]2c3ccc(/C=C/c4ccccc4)c(=O)n3C[C@H]1[C@H](CO)[C@H]2C(=O)N1CCCCC1	none (no result: Wnt act, DYRK1A inh, NSD2 inh, MITF TRPM1 HTS)
O=C(Nc1ccccc1O)c1csc2c1CCCC2	Wnt act 38.2 (no result: NSD2 inh, miR122 inh)
CCC(=O)Nc1ccc(C2=NNC(=NCC3CCCO3)SC2)cc1 (stereo not drawn)	none (no result: Wnt act, DYRK1A inh, miR122 inh, MITF TRPM1 HTS, INS-1E GSIS act)
COc1ccc2c3c(n(C)c2c1)[C@H](CO)N(Cc1ccccc1F)CC31CN(C(=O)C2CCOCC2)C1	none (no result: Wnt act, DYRK1A inh, NSD2 inh, miR122 inh, MITF TRPM1 HTS)
Cn1c(=Nc2ccccc2)sc2ccccc21	none
COc1ccccc1NC(=O)NC(=O)c1ccccc1	Wnt act 47 (no result: MITF TRPM1 HTS)
N/C(=N\OC(=O)c1cccs1)c1cccnc1	none
O=C(O)CCC(=O)OCc1c(-c2ccccc2)ncc2ccccc12	none (no result: NSD2 inh)
CO[C@H]1CN(C)C(=O)c2cc(NC(=O)C3CCCC3)ccc2OC[C@@H](C)N(CC2CC2)C[C@@H]1C	none (no result: Wnt act, DYRK1A inh, NSD2 inh, miR122 inh, MITF TRPM1 HTS)
COc1cc(SC)ccc1C(=O)Nc1ccc(OCC(=O)N2CCOCC2)cc1	MITF TRPM1 HTS 83 (no result: miR122 inh)
COc1ccc(-n2cnc3sccc3c2=O)cc1	none
O=c1c2ccccc2sn1-c1cc(S(=O)(=O)N2CCOCC2)ccc1N1CCOCC1	INS-1E GSIS act 208.2 (no result: DYRK1A inh, miR122 inh)
CCCN(C)C[C@@H]1Oc2ncc(C#CC3(O)CCCC3)cc2C(=O)N([C@H](C)CO)C[C@@H]1C	none (no result: Wnt act, DYRK1A inh, NSD2 inh, MITF TRPM1 HTS)
COc1ccc(-c2ccc(SCC(=O)NCC3CCCO3)nn2)cc1OC (stereo not drawn)	INS-1E GSIS act 75
CCNC(=O)[C@@H]1[C@@H](CO)[C@@H]2Cn3c(ccc(-c4ccccc4)c3=O)[C@H]1N2Cc1cccnc1	none (no result: Wnt act, DYRK1A inh, NSD2 inh, MITF TRPM1 HTS)
Cc1ccsc1/C=C1\CCC(C2CCCC2)C1=O (stereo not drawn)	Wnt act 47
CO[C@@H]1CN(C)C(=O)c2cc(NC(C)=O)ccc2OC[C@@H](C)N(C(=O)c2cnccn2)C[C@H]1C	none (no result: Wnt act, DYRK1A inh, NSD2 inh, miR122 inh, MITF TRPM1 HTS)
O=C(COc1ccccc1F)c1ccc(O)cc1O	miR122 inh 218 (no result: Wnt act, INS-1E GSIS act)
C[C@H](CO)N1C[C@H](C)[C@@H](CN(C)Cc2ccc(Cl)c(Cl)c2)Oc2c(NS(=O)(=O)c3cccs3)cccc2C1=O	miR122 inh 95.4! (no result: NSD2 inh)
COc1cc(NC(=O)c2c(OC)cccc2OC)ccc1NC(=O)c1cc2ccccc2o1	MITF TRPM1 HTS 93.0 (no result: INS-1E GSIS act)
COc1cc(C2SCCS2)cc(Br)c1Oc1ncccc1[N+](=O)[O-]	none (no result: MITF TRPM1 HTS)
CCOc1ccc(/C=N/NC(=O)Nc2ccccc2)cc1	MITF TRPM1 HTS 122 (no result: miR122 inh)
CCN(CC)c1ccc(/C=N/NC(=O)OC(C)(C)C)cc1	Wnt act 59 (no result: miR122 inh)
Cc1c(C(=O)N2c3ccccc3CC2C)oc2ccccc12 (stereo not drawn)	Wnt act 51 (no result: INS-1E GSIS act)
O=C(C[C@H]1CC[C@H]2[C@@H](COC[C@H](O)CN2Cc2cccc(Cl)c2)O1)N1CCCCC1	none (no result: Wnt act, DYRK1A inh, NSD2 inh, MITF TRPM1 HTS)
CCOC(=O)c1ccc(NC(=O)c2cc3ccccc3o2)cc1	MITF TRPM1 HTS 110.6 (no result: Wnt act, INS-1E GSIS act)
COc1ccc(S(=O)(=O)N(C)C)cc1NCC(=O)Nc1ccc(C)c(F)c1	none (no result: Wnt act, DYRK1A inh, miR122 inh, MITF TRPM1 HTS, INS-1E GSIS act)
Cc1ccc(C(=O)O)cc1NC(=S)NC(=O)c1ccc(-c2ccccc2)cc1	none
Cc1ccc(NC(=O)C(=O)NCc2ccccn2)cc1	MITF TRPM1 HTS 85 (no result: miR122 inh)
COc1ccc2c3c([nH]c2c1)[C@H](CO)N(S(C)(=O)=O)CC31CN(C(=O)Nc2ccccc2)C1	none (no result: Wnt act, DYRK1A inh, NSD2 inh, miR122 inh, MITF TRPM1 HTS)

Compound activity deposited in PubChem by Broad Institute.
